# Screens (PubChem)
# ALOX12 inh: Primary qHTS assay for inhibitors of human arachidonate 12S-lipoxygenase (ALOX12): Round 2. Polyunsaturated fatty acid lipoxygenase ALOX12 (Homo sapiens), P18054. purified 12hLO, xylenol orange hydroperoxide absorbance. Potency, µM (top dose mostly 108 µM), hits mostly inhibitors. hit rate 1.1% among 580,000
# Target sequence (P18054 whole entry, looked up): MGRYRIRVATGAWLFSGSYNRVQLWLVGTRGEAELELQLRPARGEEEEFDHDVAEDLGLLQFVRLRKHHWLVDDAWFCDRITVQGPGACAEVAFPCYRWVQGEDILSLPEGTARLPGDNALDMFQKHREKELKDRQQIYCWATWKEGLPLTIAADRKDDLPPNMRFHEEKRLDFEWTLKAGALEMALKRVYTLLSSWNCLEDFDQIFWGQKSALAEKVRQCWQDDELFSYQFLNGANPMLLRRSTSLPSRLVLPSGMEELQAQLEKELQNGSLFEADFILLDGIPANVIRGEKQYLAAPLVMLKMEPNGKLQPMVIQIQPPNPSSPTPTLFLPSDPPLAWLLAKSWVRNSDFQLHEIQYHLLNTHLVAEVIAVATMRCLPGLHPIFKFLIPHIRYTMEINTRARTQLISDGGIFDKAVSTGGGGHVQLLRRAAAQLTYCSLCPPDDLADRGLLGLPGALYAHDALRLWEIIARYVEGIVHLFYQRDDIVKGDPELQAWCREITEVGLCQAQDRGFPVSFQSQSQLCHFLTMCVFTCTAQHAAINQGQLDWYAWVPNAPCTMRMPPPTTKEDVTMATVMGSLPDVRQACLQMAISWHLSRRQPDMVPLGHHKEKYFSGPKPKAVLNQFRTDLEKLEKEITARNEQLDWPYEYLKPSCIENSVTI
#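 Purified human 12hLO at 150 nM in 25 mM Hepes, 0.01% Triton X-100, pH 7.0, preincubated 15 min at room temperature with compound. Reaction started with 40 uM arachidonic acid, 30 min at room temperature. Hydroperoxide measured by Fe-xylenol orange, 573/405 nm absorbance ratio.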
# HT1080 IDH1KD tx: qHTS for induction of synthetic lethality in tumor cells producing 2HG: qHTS for the HT-1080-IDH1KD cell line. HT-1080 IDH1 knockdown viability, ATP luminescence, 48 h. Potency, µM (series often up to 46.1 µM), usual class: cytotoxic. AID 686971, 2013. hit rate 2% among 360,000
#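 CellTiter-Glo luminescence after 48 h compound exposure at 37 degrees C of IDH1-knockdown HT-1080 cells in 5% FBS RPMI. %Activity scaled between DMSO wells and cell-free media wells, with curves fitted and assigned curve classes.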
# TDP1 cell CPT: qHTS for Inhibitors of human tyrosyl-DNA phosphodiesterase 1 (TDP1): qHTS in cells in presence of CPT | chicken DT40 Tdp1-/-;hTDP1 cells + 20 nM CPT, ATP luminescence, 48 h | Potency, µM (series often up to 46.2 µM), actives largely listed as inhibitors | hit rate 12% among 420,000 | AID 686979, 2013; note: nearly all actives have a fitted effect of over 55% in size
#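 Chicken DT40 Tdp1-/- cells complemented with human TDP1, 400 cells/well, exposed to compounds plus 20 nM camptothecin for at least 48 h at 37 C; viability read as ATP content by CellTiter-Glo luminescence.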
# IL-1B inflam inh: qHTS for Inhibitors of Inflammasome Signaling: IL-1-beta AlphaLISA Primary Screen | activity change, % at 57.5 µM | hit rate 4.7% among 360,000 | THP-1 LPS/ATP IL-1B secretion, AlphaLISA, 16 h; hits give low values | AID 743279, 2014; in the data active = activity change below about -50%; inconclusive = mostly about -30% to -49%
#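 THP-1 cells pretreated 1 hr with compounds (up to 57.5 uM final), then stimulated with LPS (250 ng/mL final) plus ATP (1.25 mM final); secreted IL-1B measured by AlphaLISA after 16 hr, decreased signal indicating inhibition.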
# HT1080NT lethal: qHTS for induction of synthetic lethality in tumor cells producing 2HG: qHTS for the HT-1080-NT fibrosarcoma cell line; HT-1080-NT fibrosarcoma viability, CellTiter-Glo ATP luminescence, 48 h; Potency, µM (doses to about 46.1 µM), actives largely listed as cytotoxic; hit rate 1.6% among 360,000; AID 686970, 2013;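 note: NT is the 2HG producing partner of a matched IDH1 knockdown line; nearly all actives have a fitted effect of over 55% in size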
#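 Toxicity toward the 2HG-producing NT line was scored as %Activity, normalised to DMSO and no-cell wells, from CellTiter-Glo luminescence after 48 hours' treatment.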
# TDP1 cell noCPT: qHTS for Inhibitors of human tyrosyl-DNA phosphodiesterase 1 (TDP1): qHTS in cells in absence of CPT. DT40 Tdp1-/- hTDP1 cells, no CPT, ATP luminescence, 48 h. Potency, µM (series often up to 46.2 µM), actives largely listed as inhibitors. hit rate 15% among 420,000. AID 686978, 2013; note: nearly all actives have a fitted effect of over 55% in size
#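 DT40 Tdp1-/-;hTDP1 cells, no CPT (DMSO vehicle only), 400 cells/well; compounds pin-transferred; ≥48 hr, 37 °C; CellTiter-Glo 30 min RT dark, luminescence read.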
# Numbers stand for hits; 0 = inactive; ? = inconclusive; - = no result given; [ ] = dose if it differs, or a comment. This is one part of a sample in which hits are shown more often than they occur. Unless noted, calls come from the whole dose curve; as a rule, active = well fitted curve in the direction sought with a large enough effect; inconclusive = small, poorly fitted or top-dose-only effect, or another doubt; inactive = no such curve, though single readings can be large; an effect the other way counts as inactive or inconclusive.
SMILES,ALOX12 inh,HT1080 IDH1KD tx,TDP1 cell CPT,IL-1B inflam inh,HT1080NT lethal,TDP1 cell noCPT
Cc1ccc(CNC(=O)c2cn(C)c(=O)c3c2c2ccccc2n3C)o1,0,0,?,0,0,?
CC(C)OCCCNC(=O)c1ccc2c(=O)n(Cc3ccc4c(c3)OCO4)c(=S)[nH]c2c1,0,0,0,0,0,0
COCC(C)n1c(C)cc(C(=O)CSc2nnc(-c3ccco3)o2)c1C (configuration not stated),0,0,?,0,0,?
Cc1cccc(N(C(=O)C(F)(F)F)C(C(=O)NC2CCCCC2)c2cccs2)c1 (configuration not stated),0,0,0,0,0,0
COc1cc2nc(CCNCc3ccccc3)nc(NC3CCN(C)CC3)c2cc1OC,-,?,5.6µM,-,?,5µM
Fc1ccc(-c2cnc(COc3ccc(-c4nnco4)cc3)o2)cc1,0,-,-,-,-,-
COc1ccccc1CNC(=O)Nc1ccc2c(c1)N(C)C(=O)c1ccccc1S2,0,-,?,-,-,?
COc1ccc(C2c3ccc(O)cc3Oc3ncn4nc(-c5ccco5)nc4c32)cc1OC (configuration not stated),0,18.4µM,16.4µM,0,?,?
COc1ccc(Cc2c(-c3ccco3)nc3c(C)cc(Br)cn23)c(C)c1,?,6.51µM,2.91µM,0,?,2.31µM
CCCCNC(=S)Nc1ccc(SC(F)F)cc1,?,?,0,-105,?,?
CC(C)c1ccc(/C=N/NC(=O)c2ccccn2)cc1,0,?,0.033µM,-53,?,0
CCn1c(SCc2nc3ccccc3s2)nc2cc(S(=O)(=O)N3CCOCC3)ccc21,0,0,29µM,0,0,?
O=C(NCc1ccccn1)/C(=N/O)c1ccccc1,0,0,15µM,0,0,15µM
Cc1ccc2[nH]c(CCn3cc(-c4cncnc4)nn3)nc2c1C,0,-,-,-,-,-
CS(=O)(=O)N(Cc1ccccc1)c1ccc(C(=O)N2CCN(c3cccc(Cl)c3)CC2)cc1,0,?,11.2µM,?,?,14.1µM
COc1cccc(-c2nc(NCc3cccnc3)c3ccccc3n2)c1O,0,0,0,0,0,0
Cc1ccc(C)c(N2CCN(c3nc4ccccc4c(=O)n3-c3ccc(Cl)cc3)CC2)c1,?,-,5.8µM,-,-,20.6µM
CCc1ccc(Nc2cc(C(=O)NCCCN(C)c3ccccc3)c3ccccc3n2)cc1,0,-,?,-,-,13µM
CCOc1cc(N2CCOCC2)c(OCC)cc1NC(=O)c1c(-c2ccccc2Cl)noc1C,0,0,10µM,0,0,7.3µM
COc1ccc(C[C@H]2CN3C(=NC[C@@H]3C(C)C)N2CCNC(=O)c2ccc(C)c(Br)c2)cc1,-,0,9.2µM,-63,?,8.2µM
C=Cc1ccc(Cn2c(=O)n(CCCOC)c(=O)c3sccc32)cc1,0,0,?,-88,0,?
CC(NC(=O)Cc1cccs1)c1ccc2c(c1)OCO2 (configuration not stated),0,0,0,0,0,0
O=C(c1ccc(Cn2ccc([N+](=O)[O-])n2)cc1)N1CCN(Cc2ccccc2)CC1,0,0,0,0,0,?
CNC(=O)[C@@H]1CN(C(=O)c2ccoc2C)C[C@H]1c1nc(C)no1,0,-,-,-,-,-
CCc1ccc2occ(CC(=O)Nc3sc4c(c3C(=O)OC)CCC4)c2c1,0,-,13µM,-,-,18µM
SMILES,ALOX12 inh,HT1080 IDH1KD tx,TDP1 cell CPT,IL-1B inflam inh,HT1080NT lethal,TDP1 cell noCPT
Cc1ccc(C(=O)Nc2cccc(C(=O)N(C)C)c2)cc1,0,-,-,-,-,-
COc1ccccc1Sc1nc(-c2ccccn2)ncc1OC,?,?,10µM,0,0,2.9µM
O=C(NC1CCCCC1)C(C1CC1)n1c(=O)c(-c2ccco2)nc2ccccc21 (configuration not stated),?,0,?,0,0,10µM
O=C(Nc1ccc2c(c1)OCO2)Nc1ccc(F)cc1F,0,0,3.66µM,0,0,2.31µM
N=c1n(CCN2CCOCC2)c2ccccc2n1CC(=O)c1cccc([N+](=O)[O-])c1,0,0,16µM,0,0,23µM
O=C(O)CCc1conc1-c1cccc(F)c1,0,-,-,-,-,-
O=C(NC(=O)N1CCN(c2ccc([N+](=O)[O-])cn2)CC1)c1ccccc1F,0,0,?,0,0,9.2µM
CN1CCN(c2ccc3ncc(Nc4ccc(OC(F)(F)F)cc4)n3n2)CC1,0,-,-,-,-,-
Cc1nc2cc(-c3cccc(F)c3)nn2c(N2CCN(C(=O)c3ccco3)CC2)c1C,0,0,15µM,0,0,15µM
Clc1ccccc1C1Nc2cccc3cccc(c23)N1,0,0,?,0,0,?
COc1ccc([C@@H](NC(=O)Cc2csc(C(C)=O)c2)C2CC(O)C2)cn1 (some centres not stated),0,-,-,-,-,-
N#Cc1nc(N(c2ccccc2)c2ccccc2)nc(-n2cccc2)n1,-,-,7.1µM,-,-,3.5µM
COc1ccc(OC)c([S+](=O)([O-])c2nnn3c2nc(N2CCC(F)CC2)c2ccccc23)c1,0[6.33 µM],-,-,-,-,-
CN1/C(=C\C(=O)CSc2nncn2C)C(C)(C)c2ccccc21,0,0,0,0,0,0
COc1ccc(-c2noc([C@@H]3CCCN3C(=O)c3ccccc3F)n2)cc1OC,0,-,-,-,-,-
CCn1c(=O)cc(SCC(=O)N2CCN(c3cc(C)ccc3C)CC2)c2ccccc21,0,-,16.4µM,-,-,?
Cc1ccc(C)c(Cn2c3ccccc3c3cnn(CC(=O)NCCC4=CCCCC4)c(=O)c32)c1,0,-,0,-,-,0
O=CN/C=C/c1cc(O)ccc1O,?,0,4.11µM,0,0,4.61µM
COc1cc(Nc2nc(-c3ccccc3F)no2)cc(OC)c1OC,0,-,-,-,-,-
CC(CN(C)C)CN1c2ccccc2Sc2ccc(C(F)(F)F)cc21 (configuration not stated),-,-,?,-,-,16.8µM
Brc1ccc(C2=Nc3cccc4cccc(c34)N2)o1,?,0,6.5µM,0,0,8.2µM
COc1ccc(NC(=O)COC(=O)Cc2ccccc2[N+](=O)[O-])cc1OC,0,0,?,0,0,25.9µM
CC1CCN(C(c2nnnn2CCc2ccccc2)C(C)C)CC1 (configuration not stated),0,0,?,0,0,18µM
CCC(C)(C(=O)NC1CCCCC1)N(Cc1cccs1)C(=O)Cc1cccs1 (configuration not stated),0,0,?,0,0,?
